Source: PMC4081100, “A DNA-binding-site landscape and regulatory network analysis for NAC transcription factors in Arabidopsis thaliana”

Tests used:
Assay in all cases: universal protein binding microarray (PBM); transcription factors of Arabidopsis thaliana; high values mean tight binding
GST-ANAC092(1-176) = target: T1, GST-ANAC092(1-176) (Arabidopsis thaliana, UniProt Q9FKA0 1-176); details: protein: recombinant; tags: GST; chain copies: 2; dsDNA, one strand shown
T1 sequence: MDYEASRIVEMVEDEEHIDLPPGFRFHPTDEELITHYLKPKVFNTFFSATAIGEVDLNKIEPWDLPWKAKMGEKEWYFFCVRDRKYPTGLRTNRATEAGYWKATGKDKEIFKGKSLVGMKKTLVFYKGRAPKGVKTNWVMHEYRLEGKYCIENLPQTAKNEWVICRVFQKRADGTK
Procedure, shortened: (§1)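 GST-tagged proteins (NAC-domain, full-length or DNA-binding-domain) were induced in cells, with zinc acetate supplied for zinc-finger proteins, then purified on glutathione–Sepharose 4B. Each was tested in duplicate at 200 to 500 nM final on custom all-10-mer Agilent 4 × 180K arrays rendered double-stranded by primer extension. The binding value is the normalised enrichment score (E-score) across gapped and ungapped 8-mers.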

GST-ANAC055(1-171) = target: T2, GST-ANAC055(1-171) (Arabidopsis thaliana, UniProt Q9LDY8 1-171); details: protein: recombinant; tags: GST; chain copies: 2; dsDNA, one strand shown
T2 sequence: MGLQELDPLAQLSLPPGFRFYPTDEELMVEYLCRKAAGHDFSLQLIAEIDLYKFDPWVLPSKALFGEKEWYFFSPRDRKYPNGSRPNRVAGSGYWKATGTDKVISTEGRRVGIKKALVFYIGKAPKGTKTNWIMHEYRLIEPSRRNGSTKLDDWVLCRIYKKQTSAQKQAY
Procedure, shortened: as §1

GST-ATAF1 NAC domain = target: T3, GST-ATAF1 NAC domain (Arabidopsis thaliana, UniProt Q39013 7-158); details: protein: recombinant; tags: GST; chain copies: 2; dsDNA, one strand shown
T3 sequence: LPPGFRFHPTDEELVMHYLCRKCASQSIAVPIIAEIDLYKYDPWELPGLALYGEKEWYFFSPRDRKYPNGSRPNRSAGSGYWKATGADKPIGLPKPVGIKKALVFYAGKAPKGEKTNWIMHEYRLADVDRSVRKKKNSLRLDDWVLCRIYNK
Procedure, shortened: as §1

[1] = target: T4, GST-ANAC092(1-285) full length (Arabidopsis thaliana, UniProt Q9FKA0 1-285); details: protein: recombinant; tags: GST; chain copies: 2; dsDNA, one strand shown
T4 sequence: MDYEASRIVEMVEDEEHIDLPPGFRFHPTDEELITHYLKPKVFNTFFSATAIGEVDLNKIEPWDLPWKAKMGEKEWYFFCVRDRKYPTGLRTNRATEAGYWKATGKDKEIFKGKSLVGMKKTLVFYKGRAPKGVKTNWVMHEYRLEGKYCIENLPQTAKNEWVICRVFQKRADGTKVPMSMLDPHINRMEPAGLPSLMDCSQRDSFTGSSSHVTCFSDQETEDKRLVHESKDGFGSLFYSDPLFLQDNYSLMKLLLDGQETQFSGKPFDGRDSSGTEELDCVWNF
Procedure, shortened: as §1

GST-NAP(1-166) = target: T5, GST-NAP(1-166) (Arabidopsis thaliana, UniProt O49255 1-166); details: protein: recombinant; tags: GST; chain copies: 2; dsDNA, one strand shown
T5 sequence: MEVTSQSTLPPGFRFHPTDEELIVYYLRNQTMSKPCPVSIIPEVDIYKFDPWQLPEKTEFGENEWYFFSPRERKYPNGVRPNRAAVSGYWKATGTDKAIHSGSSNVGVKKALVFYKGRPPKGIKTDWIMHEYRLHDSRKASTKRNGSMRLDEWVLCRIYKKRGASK
Procedure, shortened: as §1

GST-NST2(1-184) = target: T6, GST-NST2(1-184) (Arabidopsis thaliana, UniProt Q9M274 1-184); details: protein: recombinant; tags: GST; chain copies: 2; dsDNA, one strand shown
T6 sequence: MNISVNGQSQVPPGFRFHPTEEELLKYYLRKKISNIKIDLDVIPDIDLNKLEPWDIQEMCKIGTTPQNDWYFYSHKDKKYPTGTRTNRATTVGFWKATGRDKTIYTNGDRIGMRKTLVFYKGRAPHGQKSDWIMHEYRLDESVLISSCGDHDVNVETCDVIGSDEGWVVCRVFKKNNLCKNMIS
Procedure, shortened: as §1

GST-SND1(1-203) = target: T7, GST-SND1(1-203) (Arabidopsis thaliana, UniProt Q9LPI7 1-203); details: protein: recombinant; tags: GST; chain copies: 2; dsDNA, one strand shown
T7 sequence: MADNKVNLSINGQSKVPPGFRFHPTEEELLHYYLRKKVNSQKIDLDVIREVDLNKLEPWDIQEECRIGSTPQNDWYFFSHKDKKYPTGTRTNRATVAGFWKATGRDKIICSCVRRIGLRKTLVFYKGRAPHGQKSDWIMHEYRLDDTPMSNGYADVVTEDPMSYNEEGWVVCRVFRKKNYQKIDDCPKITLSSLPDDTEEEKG
Procedure, shortened: as §1

GST-VND3 NAC domain = target: T8, GST-VND3 NAC domain (Arabidopsis thaliana, UniProt Q9FH59 12-162); details: protein: recombinant; tags: GST; chain copies: 2; dsDNA, one strand shown
T8 sequence: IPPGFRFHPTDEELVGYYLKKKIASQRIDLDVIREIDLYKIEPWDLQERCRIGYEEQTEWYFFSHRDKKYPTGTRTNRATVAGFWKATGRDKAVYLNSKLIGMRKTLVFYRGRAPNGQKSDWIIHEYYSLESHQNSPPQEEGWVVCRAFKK
Procedure, shortened: as §1

GST-VND7 NAC domain = target: T9, GST-VND7 NAC domain (Arabidopsis thaliana, UniProt Q9C8W9 9-158); details: protein: recombinant; tags: GST; chain copies: 2; dsDNA, one strand shown
T9 sequence: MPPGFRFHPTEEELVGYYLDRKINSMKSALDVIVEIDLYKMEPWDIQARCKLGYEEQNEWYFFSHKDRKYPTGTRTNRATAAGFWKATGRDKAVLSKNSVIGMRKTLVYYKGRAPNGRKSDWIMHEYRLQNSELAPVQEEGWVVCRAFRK
Procedure, shortened: as §1

GST-NTL6(1-168) = GST-NTL6(1-168) (Arabidopsis thaliana, UniProt Q9SCK6 1-168); details: protein: recombinant; tags: GST; chain copies: 2; dsDNA, one strand shown
GST-NTL6(1-168), sequence (Q9SCK6 1-168): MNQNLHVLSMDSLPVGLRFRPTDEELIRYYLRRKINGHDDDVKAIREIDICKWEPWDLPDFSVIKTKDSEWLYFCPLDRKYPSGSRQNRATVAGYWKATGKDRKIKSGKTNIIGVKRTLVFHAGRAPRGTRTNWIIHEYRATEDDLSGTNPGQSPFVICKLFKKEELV
Procedure, shortened: as §1

GST-ANAC019 NAC domain = target: T10, GST-ANAC019 NAC domain (Arabidopsis thaliana, UniProt Q9C932 14-162); details: protein: recombinant; tags: GST; chain copies: 2; dsDNA, one strand shown
T10 sequence: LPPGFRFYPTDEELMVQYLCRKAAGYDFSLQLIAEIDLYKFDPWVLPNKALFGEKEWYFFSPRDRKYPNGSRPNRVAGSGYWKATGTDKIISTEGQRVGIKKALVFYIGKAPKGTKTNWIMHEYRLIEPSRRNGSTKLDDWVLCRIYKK
Procedure, shortened: as §1

GST-WRKY1(266-371) = GST-WRKY1(266-371) (Arabidopsis thaliana, UniProt Q9SI37 266-371); details: protein: recombinant; tags: GST; dsDNA, one strand shown
GST-WRKY1(266-371), sequence (Q9SI37 266-371): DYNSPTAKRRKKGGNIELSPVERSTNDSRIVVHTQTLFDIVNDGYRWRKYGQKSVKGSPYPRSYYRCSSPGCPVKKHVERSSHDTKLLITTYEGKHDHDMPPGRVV
Procedure, shortened: as §1

GST-NTL8 NAC domain = target: T11, GST-NTL8 NAC domain (Arabidopsis thaliana, UniProt Q9XIN7 14-156); details: protein: recombinant; tags: GST; chain copies: 2; dsDNA, one strand shown
T11 sequence: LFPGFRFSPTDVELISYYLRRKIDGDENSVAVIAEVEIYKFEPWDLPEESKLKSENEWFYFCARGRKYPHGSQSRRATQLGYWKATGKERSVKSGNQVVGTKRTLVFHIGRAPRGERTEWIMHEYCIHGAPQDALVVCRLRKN
Procedure, shortened: as §1

Sequence	binding signal (GST-ANAC092(1-176))	binding signal (GST-ANAC055(1-171))	binding signal (GST-ATAF1 NAC domain)	binding signal [1]	binding signal (GST-NAP(1-166))	binding signal (GST-NST2(1-184))	binding signal (GST-SND1(1-203))	binding signal (GST-VND3 NAC domain)	binding signal (GST-VND7 NAC domain)	binding signal (GST-NTL6(1-168))	binding signal (GST-ANAC019 NAC domain)	binding signal (GST-WRKY1(266-371))	binding signal (GST-NTL8 NAC domain)
ACGCCATC	0.421 E-score	0.098 E-score	0.0609 E-score	0.453 E-score	0.171 E-score	0.237 E-score	0.41 E-score	0.125 E-score	0.108 E-score	–	–	–	–
AAGTCAGA	0.0562 E-score	0.073 E-score	–	0.14 E-score	–	0.132 E-score	0.0642 E-score	0.166 E-score	–	0.0583 E-score	0.0582 E-score	0.455 E-score	–
AGCGTAAA	0.223 E-score	–	0.12 E-score	0.241 E-score	0.126 E-score	0.244 E-score	0.413 E-score	0.15 E-score	0.119 E-score	–	0.0508 E-score	–	–
ATTTCTTA	–	0.0799 E-score	0.19 E-score	0.185 E-score	–	0.126 E-score	0.225 E-score	0.0914 E-score	0.148 E-score	0.409 E-score	–	–	–
GTTAAGGA	0.116 E-score	0.165 E-score	0.11 E-score	0.0916 E-score	–	0.16 E-score	0.276 E-score	0.176 E-score	–	0.424 E-score	0.178 E-score	0.0559 E-score	0.273 E-score
ATACGCCA	0.455 E-score	0.22 E-score	0.331 E-score	0.455 E-score	0.201 E-score	0.283 E-score	0.398 E-score	0.192 E-score	0.247 E-score	–	–	–	0.0758 E-score
ACAAGTTA	0.362 E-score	0.106 E-score	0.162 E-score	0.41 E-score	–	0.194 E-score	0.216 E-score	0.152 E-score	0.146 E-score	–	–	–	–
ATGCGTAA	0.319 E-score	0.108 E-score	0.115 E-score	0.356 E-score	0.175 E-score	0.243 E-score	0.436 E-score	0.217 E-score	0.188 E-score	–	–	–	–
AGTCAAAC	–	0.103 E-score	0.109 E-score	–	0.0582 E-score	0.0701 E-score	0.126 E-score	0.103 E-score	–	0.0896 E-score	0.0687 E-score	0.491 E-score	0.07 E-score
ATGCCGTA	0.373 E-score	0.355 E-score	0.385 E-score	0.41 E-score	0.36 E-score	0.117 E-score	0.307 E-score	0.412 E-score	0.432 E-score	–	0.395 E-score	–	0.0526 E-score
AGTTGACG	0.0881 E-score	0.0862 E-score	0.213 E-score	–	0.0554 E-score	0.107 E-score	0.198 E-score	0.0565 E-score	–	–	0.0919 E-score	0.43 E-score	–
CAAAAGTC	0.0755 E-score	0.138 E-score	0.222 E-score	0.112 E-score	–	0.252 E-score	0.133 E-score	0.141 E-score	–	0.0864 E-score	–	0.432 E-score	–
AAGGTCAA	0.138 E-score	0.106 E-score	0.146 E-score	0.0845 E-score	–	0.0822 E-score	0.144 E-score	0.101 E-score	–	0.252 E-score	–	0.484 E-score	0.0854 E-score
AATACTTA	–	0.162 E-score	0.254 E-score	0.104 E-score	–	0.0916 E-score	0.0985 E-score	0.187 E-score	0.0602 E-score	0.405 E-score	0.135 E-score	–	0.0845 E-score
